The list shows a part of the results. A call without a number means that no potency is given here. Inconclusive results are not listed. Active and inactive are the calls of the source. Calls follow the shape of the dose curve; as a rule, active = well fitted inhibition curve with a large enough effect; inconclusive = small, poorly fitted or top-dose-only effect; inactive = no such curve, though single readings can be large or run the other way.

The source of these data is PubChem BioAssay AID2390 (National Center for Advancing Translational Sciences (NCATS), 2010).

Regulator of G-protein signaling 12 (Homo sapiens), sequence (O14924 whole entry, looked up): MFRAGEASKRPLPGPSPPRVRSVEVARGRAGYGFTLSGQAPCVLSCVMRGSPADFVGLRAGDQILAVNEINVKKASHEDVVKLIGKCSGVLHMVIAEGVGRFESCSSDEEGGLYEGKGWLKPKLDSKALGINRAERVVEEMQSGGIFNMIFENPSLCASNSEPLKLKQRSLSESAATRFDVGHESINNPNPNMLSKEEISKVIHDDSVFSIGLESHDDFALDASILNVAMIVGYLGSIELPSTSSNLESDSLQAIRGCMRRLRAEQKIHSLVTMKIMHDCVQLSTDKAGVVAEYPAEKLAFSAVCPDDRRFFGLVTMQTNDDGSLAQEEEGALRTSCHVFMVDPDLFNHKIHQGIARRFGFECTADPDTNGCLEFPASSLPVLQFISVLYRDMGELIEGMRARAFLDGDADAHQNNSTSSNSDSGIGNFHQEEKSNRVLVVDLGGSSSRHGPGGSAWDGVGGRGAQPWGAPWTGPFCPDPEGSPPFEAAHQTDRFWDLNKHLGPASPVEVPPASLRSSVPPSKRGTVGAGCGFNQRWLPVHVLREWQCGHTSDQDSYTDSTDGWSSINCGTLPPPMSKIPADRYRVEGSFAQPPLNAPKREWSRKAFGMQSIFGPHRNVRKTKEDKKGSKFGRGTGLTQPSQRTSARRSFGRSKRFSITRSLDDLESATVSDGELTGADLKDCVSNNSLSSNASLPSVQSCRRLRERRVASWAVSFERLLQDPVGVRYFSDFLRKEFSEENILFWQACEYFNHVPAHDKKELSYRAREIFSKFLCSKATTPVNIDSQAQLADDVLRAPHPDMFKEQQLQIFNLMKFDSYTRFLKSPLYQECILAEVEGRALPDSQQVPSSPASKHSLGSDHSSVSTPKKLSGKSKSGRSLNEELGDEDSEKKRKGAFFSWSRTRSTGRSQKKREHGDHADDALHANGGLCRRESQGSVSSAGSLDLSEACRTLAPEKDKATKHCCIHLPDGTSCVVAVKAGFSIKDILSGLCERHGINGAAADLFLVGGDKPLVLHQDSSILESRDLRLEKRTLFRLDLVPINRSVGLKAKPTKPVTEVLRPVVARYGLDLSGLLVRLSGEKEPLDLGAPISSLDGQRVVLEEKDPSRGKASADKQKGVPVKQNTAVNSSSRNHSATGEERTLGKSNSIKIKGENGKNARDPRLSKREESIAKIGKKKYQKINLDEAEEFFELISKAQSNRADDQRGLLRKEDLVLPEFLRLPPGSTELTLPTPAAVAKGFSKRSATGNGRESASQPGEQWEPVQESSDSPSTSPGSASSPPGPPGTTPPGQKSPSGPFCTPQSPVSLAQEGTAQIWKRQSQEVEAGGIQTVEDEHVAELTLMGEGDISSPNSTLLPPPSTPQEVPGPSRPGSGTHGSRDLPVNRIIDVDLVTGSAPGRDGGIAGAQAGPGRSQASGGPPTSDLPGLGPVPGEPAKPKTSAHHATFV

This assay deals with Regulator of G-protein signaling 12 (Homo sapiens) (UniProt O14924). Description: Confirmation qHTS Assay for Inhibitors of RGS12 GoLoco Motif Activity (Red Fluorophore). To be noted: Gai1/rhodamine-RGS12 GoLoco peptide fluorescence polarization; series mostly up to 57.1 µM. The source says:
G-protein-coupled receptors (GPCRs) are major targets for drug discovery. The regulator of G-protein signaling (RGS)-protein family has important roles in GPCR signal transduction. RGS proteins contain a conserved RGS-box, which is often accompanied by other signaling regulatory elements. RGS proteins accelerate the deactivation of G proteins to reduce GPCR signaling; however, some also have an effector function and transmit signals. Combining GPCR agonists with RGS inhibitors should potentiate responses, and could markedly increase the agonist's regional specificity. The diversity of RGS proteins with highly localized and dynamically regulated distributions in brain makes them attractive targets for pharmacotherapy of central nervous system disorders. […] A complex of Gai1 and fluorescently labeled G-alpha-binding peptide (the "GoLoco motif") derived from RGS12 is incubated with library members. Inhibitors of the binding are detected by a decrease in the fluorescence polarization (FP) of the fluorophore. Protein was supplied by Prof. David Siderovski, University of North Carolina at Chapel Hill. This BioAssay is a confirmatory run of primary qHTS protocol (AID: 880). See following reference for more details: Kimple AJ, et al. Comb Chem High Throughput Screen. 2008 Jun;11(5):396-409. Assay Submitter: Siderovski, David P, University of North Carolina at Chapel Hill Screening Center PI: Austin, C.P. Screening Center: NIH Chemical Genomics Center [NCGC] NIH Grant: NS053754-01
Reagents/Controls: Assay Buffer: 10 mM Tris-HCl, 150 mM NaCl, 0.1 mM GDP (prepared fresh), and 0.05% NP40 at pH 7.5. […] 15 nM Rhodamine labeled peptide/25 nM protein in columns 1, 2, 5 - 48. Titration of unlabeled peptide control ([H][…][NH2], custom synthesized and HPLC-purified by Tufts University Core Facility) from 20 mM, then 1:2 dilution, 16-point in duplicate, pin-transferred to column 2, rows 1 to 32. Column 1 is neutral. Rhodamine-labeled peptide (Rhodamine-[…]-NH2) was custom-synthesized and HPLC-purified by Invitrogen (Carlsbad, CA). Assay Steps. Four uL of reagents were dispensed to 1536-well Greiner black solid-bottom plates. Compounds and controls (23 nL) were transferred via Kalypsys PinTool. The plates were incubated for 10 min at room temperature, and then read on ViewLux (Perkin-Elmer) High-throughput CCD imager using BODIPY for the rhodamine-labeled decapeptide probe. During dispense, reagent bottles were kept submerged into 4 deg C water bath and all liquid lines were covered with aluminum foil to minimize probe and protein degradation. All screening operations were performed on a Kalypsys robotic system (Kalypsys, Inc., San Diego, CA) containing one RX-130 and two RX-90 anthropomorphic robotic arms.
Consider `Cc1nn(C)cc1N1C(=O)c2cccc3c(N)ccc(c23)C1=O`, for which the Potency is 14.1 µM (active).
To `CCn1c(SCC(=O)NCc2ccco2)nnc1-c1ccc(N)cc1` belongs “inactive”; to `Cc1cc2nc3c(=O)n(Cc4ccccc4)c(=O)[nH]c3nc2cc1N`, 3.98 µM (active); to `O=C(Nc1cccc(Nc2nccc(Nc3cccc(C(F)(F)F)c3)n2)c1)C1CC1`, “inactive”.
